Screening results deposited in PubChem BioAssay by National Center for Advancing Translational Sciences (NCATS).
Hits are enriched below; roughly 19% of the tested compounds scored in any of these assays.
TGFb SMAD3 inh = qHTS for Inhibitors of TGF-b; HepG2 CAGA-GFP TGF-b/SMAD3 reporter, GFP fluorescence, 18 h; TGF-beta stimulated, 500 pg/mL final; AID 588855, 2011; Potency, µM (top dose mostly 46.1 µM), for the others: at the highest dose activity, negative = inhibition, most hits filed as inhibitors; actives 1.2% (n = 410,000); note: potency is the fitted concentration of half-maximal effect; % is set by controls: 0 for no effect and ±100 for the full control effect; nearly all actives have a fitted effect of over 65% in size
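Cell-based qHTS in HEPG2 carrying a CAGA-GFP Smad reporter; compounds added before 500 pg/mL final TGF-beta, 18 h incubation at 37 degrees C, GFP fluorescence quantified per cell by imaging cytometry.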
IL1B secr inh = qHTS for Inhibitors of Inflammasome Signaling: IL-1-beta AlphaLISA Primary Screen | THP-1 LPS/ATP IL-1B secretion, AlphaLISA, 16 h; stronger effect = lower value | activity change, % at 57.5 µM | actives 4.7% (n = 360,000) | AID 743279, 2014; in the data active = activity change below about -50%; inconclusive = mostly about -30% to -49%; note: % is set by controls: 0 for no effect and ±100 for the full control effect
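Secreted IL-1B measured by AlphaLISA bead assay after 16 h compound exposure of THP-1 cells; compounds (final up to 57.5 uM) added 1 h before LPS (250 ng/mL) and ATP (1.25 mM) stimulation; lower signal means less secretion.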
DT40 TDP1 no CPT = qHTS for Inhibitors of human tyrosyl-DNA phosphodiesterase 1 (TDP1): qHTS in cells in absence of CPT; DT40 Tdp1-/- hTDP1 cells, no CPT, ATP luminescence, 48 h; Potency, µM (highest dose often 46.2 µM), without a hit: at the top dose activity change, negative = growth inhibition, usual class: inhibitors; actives 15% (n = 420,000); AID 686978, 2013; note: potency is the fitted concentration of half-maximal effect; % is set by controls: 0 for no effect and ±100 for the full control effect; nearly all actives have a fitted effect of over 55% in size
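DT40 Tdp1-/-;hTDP1 cells, no CPT (DMSO vehicle only), 400 cells/well; compounds pin-transferred; ≥48 hr, 37 °C; CellTiter-Glo 30 min RT dark, luminescence read.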
TDP1 block = qHTS Assay for Inhibitors of Tyrosyl-DNA Phosphodiesterase (TDP1); recombinant TDP1, AlphaScreen DNA substrate cleavage; Potency, µM (doses to about 130 µM), inactives show at the top dose activity change, negative = inhibition, usual class: inhibitors; actives 0.28% (n = 350,000); note: potency is the fitted concentration of half-maximal effect; % is set by controls: 0 for no effect and ±100 for the full control effect; nearly all actives have a fitted effect of over 40% in size
Target sequence (Q9NUW8 whole entry, looked up): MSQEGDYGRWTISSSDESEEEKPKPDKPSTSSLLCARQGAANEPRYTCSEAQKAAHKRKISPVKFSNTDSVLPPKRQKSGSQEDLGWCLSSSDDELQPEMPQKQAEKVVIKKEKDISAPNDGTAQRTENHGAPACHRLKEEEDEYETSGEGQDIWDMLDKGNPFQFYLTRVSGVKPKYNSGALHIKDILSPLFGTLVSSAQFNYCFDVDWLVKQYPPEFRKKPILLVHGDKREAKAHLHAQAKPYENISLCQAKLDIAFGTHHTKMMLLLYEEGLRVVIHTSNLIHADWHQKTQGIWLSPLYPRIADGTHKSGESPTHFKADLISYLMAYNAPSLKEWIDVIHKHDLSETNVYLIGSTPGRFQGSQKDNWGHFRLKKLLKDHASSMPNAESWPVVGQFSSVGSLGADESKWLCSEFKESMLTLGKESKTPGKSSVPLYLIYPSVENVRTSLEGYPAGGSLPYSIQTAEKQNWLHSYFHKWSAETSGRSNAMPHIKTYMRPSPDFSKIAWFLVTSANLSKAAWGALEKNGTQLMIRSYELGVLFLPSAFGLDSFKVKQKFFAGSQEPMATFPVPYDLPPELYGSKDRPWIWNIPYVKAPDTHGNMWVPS
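Tdp1 1 nM final; 15 min RT w/ cpd; substrate 15 nM, 5 min; beads 10 ug/ml, 10 min; AlphaScreen read. Neg ctrl: no enzyme.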
HepG2 tox = qHTS for Inhibitors of TGF-b: Cytotox Counterscreen; Potency, µM (series often up to 46.1 µM), inactives show top-dose activity change, negative = cytotoxicity, actives largely listed as cytotoxic; HepG2 CAGA-GFP viability, ATP luminescence, 18 h; AID 588856, 2011; actives 0.76% (n = 410,000); note: potency is the fitted concentration of half-maximal effect
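HepG2 CAGA-GFP cells (1000/well, DMEM with 1% FBS) received compound, then TGF-beta at 500 pg/mL final, and were incubated 18 hours at 37 degrees C. Viability was read by CellTiter-Glo luminescence. Media-only wells were set as complete cell-killing and DMSO as no toxicity.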
DT40 TDP1 CPT = qHTS for Inhibitors of human tyrosyl-DNA phosphodiesterase 1 (TDP1): qHTS in cells in presence of CPT. AID 686979, 2013. chicken DT40 Tdp1-/-;hTDP1 cells + 20 nM CPT, ATP luminescence, 48 h. actives 12% (n = 420,000). Potency, µM (series often up to 46.2 µM), for the others: at the highest dose activity change, negative = growth inhibition, usual class: inhibitors; note: potency is the fitted concentration of half-maximal effect; % is set by controls: 0 for no effect and ±100 for the full control effect; nearly all actives have a fitted effect of over 55% in size
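Cell growth measured by CellTiter-Glo luminescence after a minimum 48 h, 37 C compound exposure with 20 nM CPT in Tdp1-knockout DT40 cells stably expressing hTDP1, seeded 400/well; qHTS titration format.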
* hit, by the source's call. Unless noted, calls come from the whole dose curve; as a rule, active = well fitted curve in the direction sought with a large enough effect; inconclusive = small, poorly fitted or top-dose-only effect, or another doubt; inactive = no such curve, though single readings can be large; an effect the other way counts as inactive or inconclusive.

Screening Cc1ccc(N2C(=O)CC(N(CCc3ccccc3)C(=S)Nc3ccc(N(C)C)cc3)C2=O)cc1 (centres undefined) returned TGFb SMAD3 inh inconclusive, IL1B secr inh inconclusive, DT40 TDP1 no CPT inconclusive, TDP1 block 10.5%, HepG2 tox -33.7% and DT40 TDP1 CPT 18.4µM*.
`Cc1ccc(S(=O)(=O)N2CCN(Cc3cc(=O)n4nc(-c5ccccc5Cl)sc4n3)CC2)cc1` gave TGFb SMAD3 inh -17.0%, DT40 TDP1 no CPT -16.9%, TDP1 block 2.7%, HepG2 tox -19.8% and DT40 TDP1 CPT -1.6%.
Cc1ccc(C)c(NC(=O)CN2C(=O)CC(C)S(=O)(=O)c3ccccc32)c1 (centres undefined) was read as TGFb SMAD3 inh -9.0%, IL1B secr inh 59.2, DT40 TDP1 no CPT 25.7%, TDP1 block 0.3%, HepG2 tox -13.1% and DT40 TDP1 CPT 4.8%.
`C/C(CCC12CC3CC(CC(C3)C1)C2)=N\NC(N)=S` gave TGFb SMAD3 inh inconclusive, IL1B secr inh -5.3, DT40 TDP1 no CPT 16.4µM*, TDP1 block 8.8%, HepG2 tox -40.3% and DT40 TDP1 CPT 14.6µM*.
COc1ccc(NC(=O)CCn2c(=O)c3cccn3c3ccccc32)cc1 was read as TGFb SMAD3 inh -0.7%, IL1B secr inh 56.9, DT40 TDP1 no CPT inconclusive, TDP1 block 0.6%, HepG2 tox -3.5% and DT40 TDP1 CPT inconclusive.
For CN(C(=O)c1cccc(NC(=O)Cc2ccc(NC(=O)C3CCCN(C(=O)CCc4ccccc4)C3)cc2)c1)C1CCCCC1 (centres undefined) the results were TGFb SMAD3 inh inconclusive, IL1B secr inh 0.8, DT40 TDP1 no CPT 16.4µM*, HepG2 tox -3.3% and DT40 TDP1 CPT inconclusive.
For CCOC(=O)N1CCN(CCCc2ccccc2)CC1 the results were TGFb SMAD3 inh 1.1%, IL1B secr inh -8.5, DT40 TDP1 no CPT 2.1%, HepG2 tox -16.5% and DT40 TDP1 CPT 5.9%.
O=C(CSc1nc2ccccc2c(=O)n1-c1ccc(F)cc1F)NC1CCS(=O)(=O)C1 (centres undefined) was read as TGFb SMAD3 inh -6.2%, IL1B secr inh -9.4, DT40 TDP1 no CPT inconclusive, HepG2 tox 2.0% and DT40 TDP1 CPT inconclusive.
`c1ccc2c(c1)oc1c(-c3ccc4nccn4c3)cccc12` gave TGFb SMAD3 inh -20.8%, IL1B secr inh 23.3, DT40 TDP1 no CPT inconclusive, HepG2 tox -35.9% and DT40 TDP1 CPT inconclusive.
`O=C(NCc1ccco1)c1c2c(nc3ccccc13)CCC2` gave TGFb SMAD3 inh -0.3%, IL1B secr inh -2.0, DT40 TDP1 no CPT 20.6µM*, HepG2 tox 9.4% and DT40 TDP1 CPT 14.6µM*.
`O=C1/C(=C/c2ccccn2)SC(=S)N1Nc1ncc(C(F)(F)F)cc1Cl` gave TGFb SMAD3 inh -16.2%, IL1B secr inh -7.5, DT40 TDP1 no CPT inconclusive, HepG2 tox -14.4% and DT40 TDP1 CPT 8.2µM*.
O=C(CN1C(=O)C2CCCCC2C1=O)Nc1nc2ccc(F)cc2s1 (centres undefined) was read as TGFb SMAD3 inh inconclusive, IL1B secr inh 4.2, DT40 TDP1 no CPT -12.6%, HepG2 tox -17.6% and DT40 TDP1 CPT -4.6%.
O=C(CN1CCN(C(=O)c2ccco2)CC1)Nc1cc(S(=O)(=O)N2CCCC2)ccc1Cl was read as TGFb SMAD3 inh 10.5%, IL1B secr inh -15.9, DT40 TDP1 no CPT 6.51µM*, HepG2 tox -13.8% and DT40 TDP1 CPT inconclusive.
Screening CCC1C(=NO)C(CC)C(c2ccccc2)NC1c1ccccc1 (centres undefined) returned TGFb SMAD3 inh inconclusive, IL1B secr inh -51.2*, DT40 TDP1 no CPT inconclusive, TDP1 block 5.9%, HepG2 tox -12.2% and DT40 TDP1 CPT inconclusive.
COc1ccc(CCN2CN(S(=O)(=O)c3ccccc3)c3nc4ccccc4nc32)cc1OC was read as TGFb SMAD3 inh inconclusive, IL1B secr inh -13.6, DT40 TDP1 no CPT 18.4µM*, TDP1 block 5.3%, HepG2 tox -10.0% and DT40 TDP1 CPT 20.6µM*.
Screening Cc1cccc(C)c1OCC(=O)N1CCC(c2nc3ccccc3o2)CC1 returned TGFb SMAD3 inh 0.0%, DT40 TDP1 no CPT inconclusive, TDP1 block 0.5%, HepG2 tox -29.3% and DT40 TDP1 CPT inconclusive.
For CSc1nc2c([nH]c3ccccc32)c(=O)n1-c1ccc(F)cc1 the results were TGFb SMAD3 inh 6.4%, DT40 TDP1 no CPT inconclusive, TDP1 block 4.4%, HepG2 tox -5.7% and DT40 TDP1 CPT inconclusive.
`Cc1cc(F)ccc1S(=O)(=O)N1CCCOC1CNC(=O)C(=O)NCCc1c[nH]c2ccccc12` (centres undefined) gave TGFb SMAD3 inh 2.5%, IL1B secr inh inconclusive, DT40 TDP1 no CPT inconclusive, TDP1 block 10.3%, HepG2 tox -4.6% and DT40 TDP1 CPT 16.4µM*.
`O=C(Nc1ccc2c(c1)OCO2)Nc1ccccc1F` gave TGFb SMAD3 inh -8.9%, IL1B secr inh inconclusive, DT40 TDP1 no CPT 5.8µM*, TDP1 block 2.2%, HepG2 tox -54.4% and DT40 TDP1 CPT 9.2µM*.
`CCOC(=O)CC(=O)CSc1nc(CC)c(C)cc1C#N` gave TGFb SMAD3 inh 19.0%, IL1B secr inh -6.5, DT40 TDP1 no CPT 13µM*, TDP1 block 70.8µM*, HepG2 tox 20.2% and DT40 TDP1 CPT inconclusive.
CCOc1ccc(Oc2c(/C=N/NC(C)=O)c(C)nn2-c2ccccc2)cc1 was read as TGFb SMAD3 inh -1.7%, IL1B secr inh -9.0, DT40 TDP1 no CPT inconclusive, TDP1 block 0.6%, HepG2 tox -25.8% and DT40 TDP1 CPT -17.7%.
Cc1ccc(-n2ncc(C(=O)NCCN3CCCC3)c2C2CCN(C(=O)OC(C)(C)C)CC2)cc1C was read as TGFb SMAD3 inh 0.0%, DT40 TDP1 no CPT inconclusive, TDP1 block 5.3%, HepG2 tox -37.7% and DT40 TDP1 CPT 16.4µM*.
COc1cc2cc(OC(C)=O)c3cc4c(cc3c2c(OC)c1OC)OCO4 was read as IL1B secr inh 13.3, DT40 TDP1 no CPT -1.8% and DT40 TDP1 CPT -5.8%.
Screening CCCNc1ccc(S(=O)(=O)N(CC)CC)cn1 returned TGFb SMAD3 inh 9.9%, IL1B secr inh 3.0, DT40 TDP1 no CPT -90.4%, TDP1 block 2.8%, HepG2 tox -17.8% and DT40 TDP1 CPT 16.4µM*.
For C[C@H](O)[C@@H]1C(=O)N2CCc3c([nH]c4ccccc34)[C@@H]2C[C@@H]1N(C)Cc1ccc(Cl)cc1 the results were TGFb SMAD3 inh inconclusive, IL1B secr inh -25.0, DT40 TDP1 no CPT 29.1µM*, HepG2 tox -14.9% and DT40 TDP1 CPT inconclusive.
